Laboratory results reported in PubChem BioAssay AID2284084 (EPA ToxCast).
Activity calls are given as the source filed them. How the source made its calls: active means hit-call score of the fitted dose curve at least 0.9, where 1 is the maximum; inactive means score below 0.9.

What follows are compounds tested against human CK1alpha CK1 Kinase, CSNK1A1 (gene 1452) (UniProt P48729) (assay: ERF_TW_ENZ_hCSNK1A1: Eurofins (ERF) Enzymatic Radiometric [10 uM ATP] Assay for human CK1alpha CK1 Kinase).
Sequence of human CK1alpha CK1 Kinase, CSNK1A1 (gene 1452) (P48729 whole entry, looked up): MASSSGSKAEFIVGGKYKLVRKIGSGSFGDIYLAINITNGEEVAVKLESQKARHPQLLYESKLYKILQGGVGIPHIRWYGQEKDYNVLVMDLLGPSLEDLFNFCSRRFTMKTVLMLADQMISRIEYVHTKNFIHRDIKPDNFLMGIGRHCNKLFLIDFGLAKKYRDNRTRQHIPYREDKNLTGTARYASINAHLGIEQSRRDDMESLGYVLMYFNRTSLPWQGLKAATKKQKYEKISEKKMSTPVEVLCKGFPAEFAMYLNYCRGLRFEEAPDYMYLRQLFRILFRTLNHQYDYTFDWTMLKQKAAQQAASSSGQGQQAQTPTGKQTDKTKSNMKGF
Procedure: ERF_TW_ENZ_hCSNK1A1 is a biochemical, single-readout assay that uses extracted gene-proteins in a cell-free assay. Measurements were taken 0.5 hour after chemical dosing in a 96-well plate. See CK1alpha Human CK1 Kinase Enzymatic Radiometric Assay [10 uM ATP], Panlabs.ERF_TW_ENZ_hCSNK1A1 is an assay component calculated from the ERF_TW_ENZ_hCSNK1A1 assay. It is designed to measure enzyme activity using a type of enzyme reporter as detected by scintillation counting with radiometry technology.Data from the assay component ERF_TW_ENZ_hCSNK1A1 was analyzed at the assay endpoint, ERF_TW_ENZ_hCSNK1A1, in the positive analysis fitting direction relative to DMSO as the negative control and baseline of activity. Using a type of enzyme reporter, loss-of-signal activity can be used to understand changes in enzymatic activity as they relate to gene CSNK1A1. To generalize the intended target to other relatable targets, this assay endpoint is annotated to the kinase intended target family, where the subfamily is serine/threonine kinase.
CK1alpha (h) is incubated for 120 minutes at room temperature, with KRRRALS(p)VASLPGL (SP15) as substrate, and PP1 Analog II. 1NM-PP1 as control inhibitor. Test Sample Requirements: Compound should be supplied in 100%DMSO. We require a stock solution at a concentration of at least 50x higher than the Final Assay Concentration of your cpd. […]
`O=C(/C=C/c1ccc(O)cc1)CC(=O)/C=C/c1ccc(O)cc1` was tested, and the AC50 was 872 nM (active).
